# Screening data from PubChem.
# Rtt109 Vps75 – inhibitors of C. albicans Rtt109/Vps75 HAT, primary screen, biochemical, ThioGlo CoA-SH fluorescence, plate reader. Histone acetyltransferase RTT109 (Candida albicans (strain SC5314 / ATCC MYA-2876)), …. purified Rtt109/Vps75, 4 h. inhibition, % at 34.9 µM. hit rate 0.16% among 330,000;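 active means inhibition of at least 50% in every replicate; inconclusive means best replicate reaches 50% inhibition but some replicates fall short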
# Target sequence (Q5AAJ8 whole entry, looked up): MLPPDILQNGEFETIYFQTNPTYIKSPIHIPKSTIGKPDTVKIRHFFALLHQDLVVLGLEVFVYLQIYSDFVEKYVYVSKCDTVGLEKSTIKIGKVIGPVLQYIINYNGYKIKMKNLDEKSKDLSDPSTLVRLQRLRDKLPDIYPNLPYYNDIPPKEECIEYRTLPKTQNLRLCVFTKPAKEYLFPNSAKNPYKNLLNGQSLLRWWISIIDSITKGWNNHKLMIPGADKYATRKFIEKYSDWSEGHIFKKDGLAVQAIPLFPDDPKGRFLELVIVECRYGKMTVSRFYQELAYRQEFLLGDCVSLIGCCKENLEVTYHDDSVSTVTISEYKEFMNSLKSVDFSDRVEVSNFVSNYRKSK
# C2C12 statin – suppressors of statin myotoxicity in C2C12 myotubes, primary screen, cell-based, single point, plate reader; C2C12 myotubes + simvastatin, ATP luminescence, 48 h; scaled: DMSO 0, geranylgeraniol control 100; rescue of ATP level, % at 7.49 µM; hit rate 0.78% among 330,000; AID 602340, 2012;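 active means mean ATP rescue above about 67%, or every replicate alone reaching that limit, limit read from the data, passing the limit was not always enough; inconclusive means no clear call, values can overlap the other calls; inactive means mean under the limit and some replicate under it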;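 further: myotubes were challenged with 10 µM simvastatin during compound exposure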
# esBAF inh – Bmi1 luciferase reporter increase in mESCs, primary screen, esBAF inhibitor project, mouse ES cells, Bmi1 luciferase knock-in, single point; hit rate 2% among 350,000; reporter increase, % at 12.5 µM; 24 h; 100% = twice the neutral-well signal; in the data active means activation above about 40%; inconclusive means no clear call, values can overlap the other calls;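 further: 0% = median of the plate's neutral control wells and 100% = double that signal; a rise in the Bmi1 reporter signal indicates esBAF inhibition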
# Wnt bcat act – Wnt/beta-catenin pathway activators, primary screen, cell-based, plate reader, single point. activation, % at 9.35 µM. hit rate 1.2% among 300,000. Wnt/beta-catenin reporter cell assay, activator; in the data active means activation above about 30%, passing the limit was not always enough; inconclusive means no clear call, values can overlap the other calls;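 further: 0% = neutral control wells and 100% = positive control wells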
# MITF act – activators of MITF-driven TRPM1 promoter reporter, primary screen, cell-based, SK-MEL-5, luciferase, single point; SK-MEL-5 TRPM1-promoter luciferase, 24 h; % of positive control, neutral wells = 0; activation, % at 12.5 µM; hit rate 0.75% among 300,000; AID 588334, 2011;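 active means mean activation of at least 80% with every replicate also reaching 80%; inconclusive means mean reaches 80% but some replicate falls short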;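 further: 0% = neutral control wells and 100% = parthenolide positive control wells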
# An asterisk follows results filed as active; ? = inconclusive; nt = no result shown. In the library only some 3.1% were active in any assay of this set; here they are far more common.
SMILES,Rtt109 Vps75,C2C12 statin,esBAF inh,Wnt bcat act,MITF act
c1ccc(-c2nc3ccccn3c2NCc2ccc3c(c2)OCO3)cc1,-11.4,4.2,6.3,nt,5.6
O=C(/C=C/c1ccco1)Nc1cccnc1,0.4,nt,nt,53.1*,41.6
CC(=O)Oc1ccc([C@@H]2COc3c(ccc4c3C=CC(C)(C)O4)C2)c(OC(C)=O)c1,5.0,15.7,49.9*,30.0,49.5
CCN(CCn1cccn1)C(=O)c1cc(COc2ccccc2SC)on1,0.5,nt,nt,26.0,53.7
Cc1cccc(-n2ncc3c(NCc4cccs4)ncnc32)c1,4.8,-53.2,55.9*,nt,?
O=C(Nc1ccc(F)cc1F)c1ccc2ncsc2c1,-3.3,0.9,66.9*,5.0,22.1
COc1cccc(-c2nc3sc4c(c3c(=O)[nH]2)CCCCC4)c1,-2.8,nt,nt,nt,114.3*
CCOC(=O)c1c(NC(=O)c2cccs2)sc(CC)c1-c1cccs1,-23.5,0.2,-8.2,nt,12.3
CCOC(=O)c1ccc(Nc2c(CC)c(C)nc3ncnn23)cc1,1.9,-7.7,8.6,nt,-7.0
O=C(CSc1nnc(C2CC2)n1C1CC1)c1ccc(F)c(F)c1,-6.9,-7.4,26.2,8.6,16.1
OCC1CCCN(C(=S)Nc2ccc(OC(F)F)cc2)C1 (configuration not stated),-3.0,nt,nt,4.5,14.1
COc1ccc2c(c1)oc(=O)c1ccccc12,-7.4,2.2,41.3*,9.8,nt
CCCC(=O)Nc1ccc2c(c1)OC[C@H](C)N(C(=O)CC1CC1)C[C@@H](C)[C@H](OC)CN(C)C2=O,nt,-19.3,-0.4,nt,nt
O=C(O)c1cccc(NC(=O)C2CCCO2)c1 (configuration not stated),7.6,4.0,-7.3,nt,-9.5
C[C@@H]1CCCCO[C@@H](CN(C)Cc2ccccc2)[C@@H](C)CN([C@H](C)CO)C(=O)c2cc(NS(=O)(=O)c3cn(C)cn3)ccc2O1,nt,nt,-1.7,nt,nt
CCc1nonc1NC(=O)c1oc2ccc(C)cc2c1C,-8.7,-4.7,39.6,15.4,63.9
O=c1c2c3c(sc2nc(NCCO)n1Cc1ccco1)CCCCC3,-1.5,10.6,79.6*,0.9,28.2
Cc1ccccc1NC(=O)c1cnn(-c2ccccc2)c1C,1.2,-10.7,75.1*,?,64.5
Nc1ccccc1-c1nnc(-c2ccc(-c3ccccc3)cc2)o1,1.7,-22.3,20.6,nt,90.5*
COCC(=O)N1C[C@H](C)[C@@H](OC)CN(C)C(=O)c2ccc(NC(=O)c3ccc(OC)cc3)cc2OC[C@H]1C,nt,-3.6,-4.4,nt,nt
CCCN1[C@@H]2c3ccc(-c4cccc(C(=O)N(C)C)c4)c(=O)n3C[C@@H]2[C@@H](CO)[C@@H]1C(=O)NCCOC,nt,-3.5,9.1,nt,nt
C[C@@H]1CN([C@@H](C)CO)S(=O)(=O)c2ccc(-c3ccc(F)cc3)cc2O[C@H]1CN(C)S(C)(=O)=O,nt,-9.7,2.5,nt,nt
c1ccc(CCc2nc(-c3ccccn3)no2)cc1,-0.1,2.7,35.2,nt,127.6*
C[C@@H]1CN([C@H](C)CO)C(=O)c2cc(C#CC3CCCC3)cnc2O[C@H]1CN(C)C(=O)c1ccncc1,nt,14.0,12.0,nt,nt
Cc1ccc(S(=O)(=O)N[C@H]2CC[C@@H](CC(=O)NC3CCCCC3)O[C@@H]2CO)cc1,nt,0.4,-5.3,nt,nt
SMILES,Rtt109 Vps75,C2C12 statin,esBAF inh,Wnt bcat act,MITF act
CC12CN(C(=O)c3ccccc3Br)CC(C)(CN(C(=O)c3ccccc3Br)C1)C2=O,-3.5,4.4,-5.2,40.8*,nt
COc1ccc(C2CC(=O)N(C)c3ccccc3S2)cc1OC (configuration not stated),-8.8,3.9,28.4,53.6*,35.4
COc1cc(/C=C/C(=O)OCC(=O)NC(=O)NC(C)C)cc(OC)c1OC,3.3,4.6,-1.6,1.2,-8.3
CNC[C@H]1OCCCC[C@@H](C)Oc2ccc(NS(=O)(=O)c3ccc(Cl)cc3)cc2C(=O)N([C@@H](C)CO)C[C@H]1C,nt,-37.4,-8.9,nt,nt
CN(C)CC(=O)Nc1ccc2c(c1)[C@@H]1C[C@H](CC(=O)NCc3ccc4c(c3)OCO4)O[C@@H](CO)[C@@H]1O2,nt,-4.8,2.3,nt,nt
CC1CCN(C(=O)COC(=O)c2c[nH]c3ccccc23)CC1,-6.0,5.2,57.0*,8.0,63.0
Nc1cc2c(cc1Cl)-c1ccccc1C2=NO,5.5,-2.9,52.0*,-2.9,54.6
C[C@@H]1CCCCO[C@@H](CN(C)C(=O)CCC(F)(F)F)[C@H](C)CN([C@@H](C)CO)C(=O)c2cc(NS(=O)(=O)c3ccc(Cl)cc3)ccc2O1,nt,nt,23.1,nt,nt
O=C(NCc1ccccn1)c1cc(-c2ccc(-c3ccccc3)cc2)nc2ccccc12,-0.3,-10.5,45.3*,-8.4,22.9
O=C(c1ccccc1)C1OC1C(=O)c1ccccc1 (configuration not stated),9.2,0.9,53.1*,12.9,-34.8
Cc1ccc(C)c(OCCn2nnc3ccccc32)c1,0.2,2.6,18.0,0.4,nt
COc1cccc(C(=O)NCC(=O)N2CCC(C)CC2)c1,-2.5,99.1*,11.8,nt,33.3
Cc1ccc(C)c(OCc2cc(C(=O)N3C[C@@H](C)O[C@@H](C)C3)no2)c1,-1.7,-4.9,75.6*,37.4*,125.3*
CC(C)c1cc(C(=O)Nc2cc(Cl)ccc2O)no1,-6.4,16.1,54.7*,nt,61.6
O=C(COC(=O)c1ccc2ncsc2c1)Nc1cc(Cl)ccc1F,2.8,3.9,28.0,3.3,5.0
CC(/C=N/Nc1nc2ccccc2[nH]1)=C\c1ccccc1,-11.8,nt,nt,53.2*,-0.3
Cc1cc(/C=C(/C#N)c2cccc(F)c2)c(C)n1-c1cccnc1,nt,25.4,21.0,1.0,87.8*
C[C@@H]1CN([C@H](C)CO)C(=O)c2cc(C#CCN(C)C)cnc2O[C@@H]1CN(C)C(=O)NC1CCCCC1,nt,10.4,-1.9,nt,nt
CCC(C)SCc1nc2ccccc2[nH]1 (configuration not stated),-1.9,121.0*,?,nt,13.0
Cc1ccccc1OCC(=O)N/N=C/c1ccc([N+](=O)[O-])o1,23.4,nt,nt,2.3,-77.0
O=[N+]([O-])c1cccnc1Oc1ccc(OCc2ccccc2)cc1,-5.5,-14.3,?,8.9,65.3
C[C@@H]1CCCCO[C@H](CN(C)Cc2ccccc2)[C@H](C)CN([C@H](C)CO)C(=O)c2cc(NC(=O)Cc3ccccc3)ccc2O1,nt,nt,-8.4,nt,nt
CC(C)(C)NC(=O)c1ccc2c(c1)C(=O)N(C1CCCCC1)C2=O,2.9,-23.8,43.3*,0.1,45.1
O=C(Nc1nc2c(Cl)cccc2s1)c1ccc(Br)o1,-11.1,9.6,39.3,nt,0.6
C[C@@H]1CCCCO[C@H](CN(C)Cc2ccc(C(F)(F)F)cc2)[C@H](C)CN([C@H](C)CO)C(=O)c2cc(NC(=O)Cc3ccccc3)ccc2O1,nt,133.7*,-1.1,nt,nt
Cc1cc2n(n1)SC(Nc1cccc3ccccc13)N2 (configuration not stated),0.6,0.4,50.2*,47.1*,0.8
CCOC(=O)CSc1nc2cc(C)cc(C)c2cc1C#N,-11.4,1.1,24.2,nt,42.8
